Measured values as given in the supplement of paper PMC3898565.
± gives the uncertainty stated by the source.

Tested on: U87
Assay: cell viability relative to vehicle control; higher = less growth inhibition (less active)
Conditions: 10 µM; 72 h
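Note: viable cell number estimated from Alamar Blue fluorescence read at 560/90, part of a single-dose primary screen of an FDA-approved drug library.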

Row | SMILES | cell viability
1 | O=C(CCCN1CC=C(n2c(=O)[nH]c3ccccc32)CC1)c1ccc(F)cc1 | 106 ± 1.7%
2 | CC(C)[C@H](N)C(=O)OCCOCn1cnc2c(=O)nc(N)[nH]c21 | 103 ± 1.8%
3 | CN(C)CCCC1(c2ccc(F)cc2)OCc2cc(C#N)ccc21 (stereo not drawn) [Citalopram] | 102 ± 1.4%
4 | CC(C(=O)O)c1ccc(-c2ccccc2)c(F)c1 (stereo not drawn) [Flurbiprofen] | 105 ± 12%
5 | CC1=C(C(=O)O)N2C(=O)[C@@H](NC(=O)[C@H](N)c3ccccc3)[C@H]2SC1 [Cephalexin monohydrate] | 100 ± 1.7%
6 | COc1cc(-c2ccc(=O)[nH]n2)ccc1OC(F)F | 111 ± 3.7%
7 | CCCCCCNC(=O)n1cc(F)c(=O)[nH]c1=O | 55.1 ± 2.6%
8 | COc1ccccc1N1CCN(CC(O)COc2cccc3ccccc23)CC1 (stereo not drawn) | 99.6 ± 1.9%
9 | COc1ccc(/C=C/C(=O)Nc2ccccc2C(=O)O)cc1OC | 104 ± 1.1%
10 | Nc1nc2ccc(OC(F)(F)F)cc2s1 [Riluzole] | 98.1 ± 1.5%
11 | O=C1Nc2ccc(Cl)cc2[C@@](C#CC2CC2)(C(F)(F)F)O1 | 107 ± 1.1%
12 | Oc1ccc(/C=C/c2cc(O)cc(O)c2)cc1 [resveratrol] | 100.5 ± 0.97%
13 | CC(C(=O)O)c1ccc(CC2CCCC2=O)cc1 (stereo not drawn) | 99.3 ± 2.7%
14 | Clc1ccc(CO/N=C(\Cn2ccnc2)c2ccc(Cl)cc2Cl)c(Cl)c1 | 103 ± 3.9%
15 | CC(=O)OCC(=O)NCCCOc1cccc(CN2CCCCC2)c1 | 102 ± 1.4%
16 | C[C@H]1COc2c(N3CCN(C)CC3)c(F)cc3c(=O)c(C(=O)O)cn1c23 | 102.8 ± 0.96%
17 | Cc1cn([C@H]2C=C[C@@H](CO)O2)c(=O)[nH]c1=O | 105 ± 3%
18 | C[C@H]1C[C@H]2[C@@H]3CCC4=CC(=O)C=C[C@]4(C)[C@@]3(Cl)[C@@H](O)C[C@]2(C)[C@@]1(O)C(=O)CO [Beclomethasone] | 106 ± 1.5%
